Screening results deposited in PubChem BioAssay by National Center for Advancing Translational Sciences (NCATS).
Sfp inh: qHTS Assay for Inhibitors of Bacillus subtilis Sfp phosphopantetheinyl transferase (PPTase); Biochemical Sfp PPTase activity, qHTS; Potency, µM, inactives show largest response in the series, negative = inhibition, usual class: inhibitors; actives 3.5% (n = 310,000); active = well fitted curve in the direction sought with a large enough effect; inconclusive = small, poorly fitted or top-dose-only effect, or another doubt; inactive = no such curve, though single readings can be large; an effect the other way counts as inactive or inconclusive;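 also: the enzyme is Sfp with the accession as filed and its product quenches rhodamine fluorescence; potency is read from the fitted curve at half-maximal effect; 0% = enzyme reaction without inhibitor and -100% = no enzyme wells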
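Sfp 15 nM + cpd, 15 min RT; start w/ rhodamine-CoA 5 uM, BHQ-2-YbbR 12.5 uM (final); 50 mM Hepes pH 7.6, 10 mM MgCl2, 0.01% NP-40, 0.01% BSA; read 525/598 nm at 0 and 30 min.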
NPSR antag: qHTS Assay for Antagonists of the Neuropeptide S Receptor: cAMP Signal Transduction; CHO-NPSR cells, cAMP TR-FRET, antagonist mode; Potency, µM (top dose mostly 38.3 µM), inactives show at the top dose activity change, negative = inhibition, usual class: inhibitors; actives 1% (n = 220,000); AID 1461, 2008; active = well fitted curve in the direction sought with a large enough effect; inconclusive = small, poorly fitted or top-dose-only effect, or another doubt; inactive = no such curve, though single readings can be large; an effect the other way counts as inactive or inconclusive; also: potency is read from the fitted curve at half-maximal effect; nearly all actives have a fitted effect of over 50% in size
Target sequence (Q6W5P4 whole entry, looked up): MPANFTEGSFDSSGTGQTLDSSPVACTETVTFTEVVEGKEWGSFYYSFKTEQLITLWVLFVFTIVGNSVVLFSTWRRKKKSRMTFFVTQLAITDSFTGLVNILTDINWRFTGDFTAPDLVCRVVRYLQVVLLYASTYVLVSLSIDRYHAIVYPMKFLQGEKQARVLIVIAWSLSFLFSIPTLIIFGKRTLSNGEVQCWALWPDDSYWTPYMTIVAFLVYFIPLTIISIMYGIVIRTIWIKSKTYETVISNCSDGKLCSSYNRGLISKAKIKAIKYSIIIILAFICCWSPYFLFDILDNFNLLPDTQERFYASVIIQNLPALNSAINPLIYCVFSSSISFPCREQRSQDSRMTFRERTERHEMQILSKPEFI
Coupling enz: qHTS Assay for Inhibitors of Fructose-1,6-bisphosphate Aldolase from Giardia Lamblia: Coupling assay counterscreen. coupling enzyme system counterscreen, AmpLite Red fluorescence. activity change, negative = inhibition, % at 58.2 µM, hits read low. actives 0.67% (n = 290,000); in the data active = activity change below about -30%
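Compounds tested against the coupling enzymes alone at 57.5 uM final; readout was AmpLite Red fluorescence (525/598 nm) after 20 min at RT.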
JMJD2E inh: qHTS Assay for Inhibitors of Human Jumonji Domain Containing 2E (JMJD2E) | Lysine-specific demethylase 4E (Homo sapiens), B2RXH2 | JMJD2E catalytic domain, FDH-coupled NADH fluorescence (FDH is formaldehyde dehydrogenase) | Potency, µM (top dose mostly 57.1 µM), for the others: top-dose activity change, negative = inhibition, actives largely listed as inhibitors | actives 1.6% (n = 230,000);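 also: potency is read from the fitted curve at half-maximal effect; 0% = wells with enzyme and -100% = buffer wells without enzyme; nearly all actives have a fitted effect of over 50% in size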
Target sequence (B2RXH2 1-337 limits assumed): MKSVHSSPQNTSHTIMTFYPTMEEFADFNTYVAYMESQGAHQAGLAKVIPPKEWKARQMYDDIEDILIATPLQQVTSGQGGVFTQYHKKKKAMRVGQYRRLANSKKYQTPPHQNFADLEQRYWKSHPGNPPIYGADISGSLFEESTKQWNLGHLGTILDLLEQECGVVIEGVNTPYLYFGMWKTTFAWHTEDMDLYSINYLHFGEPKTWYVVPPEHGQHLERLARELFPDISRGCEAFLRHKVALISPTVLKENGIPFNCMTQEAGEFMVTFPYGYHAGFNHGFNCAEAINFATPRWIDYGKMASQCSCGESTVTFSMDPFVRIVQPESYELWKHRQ
ALDH1A1 block: qHTS Assay for Inhibitors of Aldehyde Dehydrogenase 1 (ALDH1A1). Aldehyde dehydrogenase 1A1 (Homo sapiens), P00352. Purified ALDH1A1, NADH fluorescence, propionaldehyde substrate. Potency, µM (doses to about 75.3 µM), without a hit: at the highest dose activity, negative = inhibition, most hits filed as inhibitors. actives 7.3% (n = 220,000). AID 1030, 2008;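 also: potency is read from the fitted curve at half-maximal effect; plate controls were no enzyme wells and a reference inhibitor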
RGS12 GoLoco inh: qHTS Assay for Inhibitors of RGS12 GoLoco Motif Activity (Red Fluorophore); Guanine nucleotide-binding protein G(i) subunit alpha-1 (Homo sapiens), P63096; Gai1:RGS12 GoLoco peptide FP, rhodamine, 10 min; Potency, µM (series often up to 61.6 µM), for inactives: at the highest dose activity, negative = inhibition, most hits filed as inhibitors; actives 0.44% (n = 230,000); AID 880, 2007; active = well fitted inhibition curve with a large enough effect, not every such curve was filed as active; inactive = no such curve, though single readings can be large or run the other way; also: potency is read from the fitted curve at half-maximal effect; nearly all actives have a fitted effect of over 30% in size
Numbers without * were called inactive; i = inactive; ? = inconclusive; / = no result shown; [ ] = another dose, or the depositor's remark. An excerpt weighted towards active compounds, which were near 8.5% of everything screened. Unless noted, calls follow the shape of the dose curve; as a rule, active = well fitted inhibition curve with a large enough effect (not every such curve was filed as active); inconclusive = small, poorly fitted or top-dose-only effect, or another doubt; inactive = no such curve, though single readings can be large or run the other way. Unless noted, % is scaled to controls: 0 for no effect and ±100 for the full control effect.

SMILES | Sfp inh | NPSR antag | Coupling enz | JMJD2E inh | ALDH1A1 block | RGS12 GoLoco inh
CC(=O)Oc1ccc(N2C(=O)C3C4C=CC(CO)(O4)C3C2=O)cc1 (configuration not stated) | 15.8µM* | -11.6%[46.1 µM] | -2.1 | -4.8% | 0.708µM* | -13.6%
CCOc1ccc(OCCCCN(C)C)cc1 | ? | -2.9%[46.1 µM] | 0.0 | ? | ? | -0.9%
Cc1ccc(N2C(=O)/C(=C\c3ccco3)SC2=S)cc1 | 14.1µM* | -20.2%[46.1 µM] | -9.4 | -3.5% | ? | 179.7%
COc1cc(CC(NC(C)=O)C(=O)NC2CCN(C(=O)Nc3ccc(C)cc3)CC2)cc(OC)c1 (configuration not stated) | 7.6% | / | -1.2 | / | / | /
C=CCOc1ccccc1C(=O)/C=C1/C(=O)Nc2ccccc21 | 79.4µM* | / | -0.6 | / | / | /
CCOc1ccc2cc(S(=O)(=O)n3ccnc3C)ccc2c1 | 39.8µM* | 0.0%[46.1 µM] | -0.1 | ? | -6.5% | 0.7%
CNc1ncnc2c1ncn2[C@H]1C[C@H](OP(=O)(O)O)[C@H](COP(=O)(O)O)O1 | 28.2µM* | / | 1.2 | 3.0% | -9.5% | 4.0%
CCN(CC)c1ccc(/C=C2/C(=O)c3ccc(C(=O)O)cc3C2=O)cc1 | ? | -51.0% | 2.1 | -3.0% | 8.91µM* | 26.2%
Cc1ccc(-c2nc3ccccc3c(C(=O)NCc3cccs3)c2C)cc1 | ? | -19.1%[46.1 µM] | -5.0 | -9.2% | 23.8µM* | 25.1%
CCc1cccc(NC(=O)CCCn2nc(C)c3c(C)n(-c4ccccc4)nc3c2=O)c1 | 2.2% | / | / | / | / | /
COc1ccc(CNc2ccc3c(c2)CCC3)cc1Br | -9.1% | / | -2.1 | / | / | /
CCOc1cccc(CNc2ccc(O)cc2)c1OCc1ccc(Cl)cc1Cl | 14.1µM* | ? | -50.1* | ? | 22.4µM* | -3.0%
CC(C)N(Cc1cc2ccccc2[nH]c1=O)C(=O)c1ccco1 | 50.1µM* | 7.9% | -2.1 | ? | 17.8µM* | 8.1%
Cc1[nH]n(C(N)=S)c(=O)c1N=Nc1ccc(S(=O)(=O)N2CCCCCC2)cc1 | 6.1% | -15.4%[46.1 µM] | 0.5 | -20.9% | 11.2µM* | 2.0%
Cc1cc(O)cc(O)c1C(=O)OC1(C)C(=O)C=C2C=C(/C=C/CO)OC=C2C1=O (configuration not stated) | -8.7% | / | 1.0 | -9.4% | 22.4µM* | -8.0%
COc1ccc(Oc2ncc3ncc(=O)n(C[C@H]4CCCO4)c3n2)cc1 | -12.1% | / | -5.3 | / | 14.1µM* | -4.0%
COc1ccc(CCNC(=O)[C@@H](NC(=O)N2CC(=O)Nc3ccccc32)C(C)C)cc1OC | 6.9% | / | / | / | / | /
CCn1c(CNc2ccc(F)cc2)nnc1SCC(=O)Nc1ccc(OC)cc1OC | 2.8% | -21.6%[46.1 µM] | -4.0 | 2.8% | 14.1µM* | /
O=[N+]([O-])c1ccc(C(=S)N2CCN(c3ccc(F)cc3)CC2)cc1 | 15.8µM* | -12.0% | -3.9 | -12.6% | 10µM* | 0.3%
COCCCn1c(=O)/c(=C\c2ccccc2OC(F)F)s/c1=C(/C#N)C(N)=O | 4.4% | -5.9% | 1.0 | ? | 2.5% | -4.1%
CCN1CCCc2cc(CN(CCN3CCOCC3)C(=S)Nc3ccc(OC)c(OC)c3)ccc21 | 15.7% | -15.3% | -6.4 | -4.9% | 3.16µM* | 6.9%
COc1cccc(N2C(=O)Nc3ccc(Br)cc3C2(O)C(=O)NCCN(C)C)c1 (configuration not stated) | -1.1% | / | 1.3 | / | / | /
NCCOc1ccc(C23CC4CC(CC(C4)C2)C3)cc1 | -28.0% | -24.4% | 1.9 | -5.6% | 22.4µM* | 3.3%
Fc1ccc(Br)cc1C1C=C(c2ccc(Br)s2)Nc2ncnn21 (configuration not stated) | 56.2µM* | -20.3%[46.1 µM] | 5.6 | 28.2µM* | ? | 1.8%
Cc1ccc(NS(=O)(=O)c2cccc(C(=O)NCC(c3ccco3)N3CCCCC3)c2)cc1 (configuration not stated) | 2.1% | / | 0.2 | / | / | /
SMILES | Sfp inh | NPSR antag | Coupling enz | JMJD2E inh | ALDH1A1 block | RGS12 GoLoco inh
CCCCN1C(=O)c2ccc(C(=O)Nc3ccccc3N3CCOCC3)cc2C1=O | -5.7% | -33.8% | -2.3 | -5.4% | 0.891µM* | 2.6%
CN(C)c1ccc(C(=O)OCC(=O)NCC2CCCO2)cc1 (configuration not stated) | 8.6% | -12.4%[46.1 µM] | 5.2 | 0.4% | 2.5% | 9.0%
CCNC(=S)NNC(=O)c1nn(C)c(C)c1Cl | -5.7% | 13.7% | -0.5 | -26.1% | 8.2% | 6.5%
CCCN1CCN(C(=O)c2cc(COc3ccc(F)cc3F)on2)CC1 | 14.9% | / | 0.4 | / | / | /
COc1cccc(CN2CC(C(=O)N(C)C3CCOCC3)CCC2=O)c1 (configuration not stated) | 13.8% | / | -1.8 | / | / | /
O=S(=O)(c1ccc2ccccc2c1)N1CCN(C2CCN(Cc3ccccc3)CC2)CC1 | ? | -7.5%[46.1 µM] | -0.7 | ? | ? | -2.3%
COC(=O)c1cc(OC)c(OC)cc1NC(=S)N1CCOCC1 | 3.8% | / | -2.1 | / | / | /
COc1ccc(NC(=S)NNc2ccc([N+](=O)[O-])cc2S(=O)(=O)Nc2ccc(C)cc2C)cc1 | 39.8µM* | -38.7% | -2.5 | ? | 3.98µM* | 138.8%
Cc1cc2c(NC(=O)Nc3ccccc3)cccc2nn1 | 44.7µM* | 14.9% | -41.7* | ? | / | -1.5%
COc1ccc(S(=O)(=O)Cc2ccc(C(=O)N3CCN(c4ccc(Cl)cc4)CC3)o2)cc1 | -2.8% | -27.3%[46.1 µM] | 0.8 | -0.1% | 6.7% | 1.2%
Cc1ccc(N2CCN(/N=C/c3ccccc3[N+](=O)[O-])CC2)cc1 | 6.8% | -20.6% | 3.3 | -3.7% | 15.8µM* | 12.8%
COc1cccc(OCc2nn3c(=O)c(-c4ccccc4)nnc3s2)c1 | 1.3% | / | 0.5 | / | / | /
CN1CCN(C2=C(NS(=O)(=O)c3ccccc3)C(=O)c3ccccc3C2=O)CC1 | -10.9% | / | -46.1* | / | / | /
O=C(Nc1ccc(F)cc1)C(c1ccccc1)N1CCN(S(=O)(=O)c2ccc3ccccc3c2)CC1 (configuration not stated) | -3.4% | 10.0% | 0.5 | 3.9% | ? | -28.6%
CCC(Sc1nc2ccc(N)cc2s1)C(=O)Nc1nccs1 (configuration not stated) | -5.2% | -17.0%[46.1 µM] | 0.2 | 2.8% | 7.94µM* | 5.1%
COc1ccc2[nH]c(=O)c(CN(CC3CCCO3)S(=O)(=O)c3ccccc3F)cc2c1 (configuration not stated) | 18.4% | / | -0.9 | / | / | /
